Reference: PubChem BioAssay
Results with a measured potency or affinity are listed apart. Inconclusive results are not listed. Active and inactive are the calls of the source. Unless noted, how the calls were made is not given here.

Experiments:
[1] = RMG-1 ovarian cancer cell viability loss – cherry-pick, dose response (AID 687029;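 active means signal drop whose fitted half-maximal concentration is at most twice the top valid dose, in every test run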;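 further: cells exposed to compound for 96 hours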); conditions: RMG-1 viability, CellTiterGlo ATP luminescence, 96 h; series mostly up to 35 µM
[2] = IOSE-T80 viability loss, PAX8-independent line – cell-based, cherry-pick, selectivity assay for PAX8 inhibitor project, dose response (AID 687032;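 active means fitted half-maximal concentration for viability loss no higher than twice the top valid dose, in every repeat run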;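 further: cells exposed to compound for 96 h before reading; 0% = neutral control wells and -100% = 2 µM mitoxantrone kill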); conditions: CellTiterGlo ATP luminescence, 96 h; series mostly up to 35 µM
[3] = CMV-driven luciferase expression suppression in HEK293 – cell-based, luminescence, dry powder, counter-screen for Pax8 inhibitor project, dose response (AID 743020;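 active means signal-lowering compounds whose fitted half-maximal concentration is at or below twice the top tested dose in every run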;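 further: HEK293 cells stably expressing the CMV luciferase reporter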); conditions: HEK293 CMV-luciferase reporter, SteadyGlo luminescence, 24 h; series mostly up to 35 µM
[4] = IGROV1 cell killing – plate reader, dry powder samples, PAX8 inhibitor project, dose response (AID 743043); conditions: IGROV1 ovarian cancer cell cytotoxicity; series mostly up to 35 µM;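 further: more negative means fewer viable cells or more cytotoxicity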
[5] = toxicity toward immortalized ovarian surface epithelium – cell-based, plate reader, dry powder samples, cytotoxicity control for PAX8 inhibitor project, dose response (AID 743045); conditions: IOSE-T80 ovarian epithelial cells; series mostly up to 35 µM;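 further: 0% = neutral control median and -100% = positive control median; more negative values mean more cell killing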
[6] = A2780 cell killing – plate reader, dry powder samples, cytotoxicity control, dose response (AID 743046); conditions: A2780 ovarian cancer cytotoxicity; series mostly up to 35 µM;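 further: 0% = neutral control wells and -100% = cytotoxic reference compound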
[7] = OVCAR8 cell viability loss – plate reader, dry powder samples, PAX8 project, dose response (AID 743197); conditions: series mostly up to 35 µM
[8] = OVCAR-3 cell viability loss – plate reader, dry powder samples, PAX8 inhibitor project, dose response (AID 743044); conditions: NIH:OVCAR-3 ovarian cancer cell viability; max activity: at 35 µM, active compounds read low unless noted; series mostly up to 50 µM
[9] = general cell-killing toxicity readout – plate reader, dry powder samples, cytotoxicity control for PAX8 inhibitor project, dose response (AID 743021); conditions: cell line, non-specific cytotoxicity counter-screen; series mostly up to 35 µM
[10] = toxicity toward HepG2 liver cells – cell-based, plate reader, cherry-pick, antagonist series, cytotoxicity control, dose response (AID 743416); conditions: series mostly up to 26 µM;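 further: 0% = neutral control wells and -100% = positive control wells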

Measured: max activity

COc1ccccc1C#Cc1ccc2c(c1)O[C@H](CN(C)Cc1ccncc1)[C@@H](C)CN([C@@H](C)CO)S2(=O)=O
not listed: [8] | [9] | [10]
inactive: all other assays above

COc1ccc(CN(C)C[C@@H]2OCCCC[C@H](C)Oc3ccc(NS(=O)(=O)c4ccc(C)cc4)cc3C(=O)N([C@H](C)CO)C[C@H]2C)cc1
inactive: [1] | [2] | [3] | [4] | [8] -36% | [5] | [6]

Cn1nnnc1Sc1ncnc2scc(-c3ccc4c(c3)OCO4)c12
inactive: [1] | [2] | [3] | [9] | [10]

COc1ccc(-c2csc3ncnc(Sc4nnnn4C)c23)cc1
inactive: [1] | [2] | [3] | [9] | [10]

COc1ccc(S(=O)(=O)N(C)C[C@H]2Oc3c(NC(=O)Nc4ccc(C(F)(F)F)cc4)cccc3C(=O)N([C@@H](C)CO)C[C@H]2C)cc1
not listed: [8] | [9] | [10]
inactive: all other assays above

CCCC#Cc1ccc([C@@H]2[C@H](C#N)N(S(=O)(=O)c3cccc(F)c3)[C@H]2CO)cc1
inactive: [1] | [2] | [3] | [4] | [5] | [7]

COc1ccc(NC(=O)Nc2ccc3c(c2)C(=O)N([C@@H](C)CO)C[C@@H](C)[C@H](CN(C)Cc2ccc(C(F)(F)F)cc2)O3)cc1
inactive: [1] | [2] | [3] | [4] | [8] 30.5% [at 30 µM, active compounds read low] | [5] | [6] | [7]

COc1cccc(C#Cc2ccc([C@H]3[C@@H](CO)N(C(=O)C4CCCC4)[C@H]3C#N)cc2)c1
inactive: [1] | [2] | [3] | [9] | [6] | [7]

C[C@@H]1CN([C@@H](C)CO)C(=O)c2cc(NC(=O)Nc3ccc(F)cc3)ccc2O[C@@H](C)CCCCO[C@H]1CN(C)Cc1ccc(C(F)(F)F)cc1
inactive: [1] | [2] | [3] | [4] | [5]

O=C(Nc1ccc(F)cc1)N1C[C@@H]2N[C@H](C1)C2c1ccc(/C=C/c2ccccc2)cc1 (stereo partly drawn)
inactive: [1] | [2] | [3] | [4] | [8] -17.6% | [5] | [6]

N#C[C@H]1[C@@H](c2ccc(C#Cc3ccccc3F)cc2)[C@@H](CO)N1C(=O)C1CCCCC1
inactive: [1] | [2] | [3] | [4] | [5] | [7]

O=C(C[C@@H]1CC[C@H]2[C@@H](COC[C@@H](O)CN2Cc2cccc(F)c2)O1)NCC1CCCCC1
inactive: [1] | [2] | [3] | [4] | [8] 45.7% [at 8 µM, active compounds read low] | [5] | [6] | [7]

C[C@@H]1CCCCO[C@@H](CN(C)C(=O)c2ccccc2)[C@@H](C)CN([C@@H](C)CO)C(=O)c2cc(NC(=O)Nc3ccc(C(F)(F)F)cc3)ccc2O1
inactive: [1] | [2] | [3] | [4] | [5] | [6]

COc1cccc(C#Cc2ccc([C@@H]3[C@@H](C#N)N(C(=O)C4CCCCC4)[C@H]3CO)cc2)c1
inactive: [1] | [2] | [3] | [4] | [8] 22.8% [at 1 µM, active compounds read low] | [5] | [6]

C[C@H](CO)N1C[C@H](C)[C@H](CN(C)Cc2ccccc2)OCCCC[C@H](C)Oc2ccc(NC(=O)Nc3ccc(C(F)(F)F)cc3)cc2C1=O
inactive: [1] | [2] | [3] | [9] | [7]

C[C@@H]1CN([C@H](C)CO)C(=O)CCCn2nncc2CO[C@H]1CN(C)Cc1ccc(Oc2ccccc2)cc1
inactive: [1] | [2] | [3] | [4] | [8] 10.8% [at 4.2 µM, active compounds read low] | [5] | [6] | [7]

CCCC#Cc1ccc([C@@H]2[C@@H](C#N)N(S(=O)(=O)c3cccc(F)c3)[C@H]2CO)cc1
inactive: [1] | [2] | [3] | [4] | [8] -20.5% [at 0.5 µM, active compounds read low] | [5] | [6]

N#C[C@H]1[C@@H](c2ccc(C#CC3CCCCC3)cc2)[C@@H](CO)N1S(=O)(=O)c1ccccc1
not listed: [8] | [9] | [10]
inactive: all other assays above

COc1ccccc1C#Cc1ccc2c(c1)O[C@@H](CN(C)Cc1cccnc1)[C@H](C)CN([C@H](C)CO)S2(=O)=O
inactive: [1] | [2] | [3] | [4] | [8] 17.1% | [5] | [6]

C[C@H](CO)N1C[C@H](C)[C@@H](CN(C)Cc2ccc(C(F)(F)F)cc2)Oc2ccc(NS(=O)(=O)c3ccccc3)cc2CC1=O
inactive: [1] | [2] | [3] | [4] | [5]

CCCC#Cc1ccc([C@H]2[C@@H](CO)N(C(=O)C3CCCCC3)[C@H]2C#N)cc1
not listed: [8] | [9] | [10]
inactive: all other assays above

C[C@@H]1CCCCO[C@H](CN(C)C(=O)NC2CCCCC2)[C@H](C)CN([C@@H](C)CO)C(=O)c2cc(NS(=O)(=O)c3ccc(Cl)cc3)ccc2O1
inactive: [1] | [2] | [3] | [4] | [8] -10.9% [at 0.26 µM, active compounds read low] | [5] | [6] | [7]

CCCNC(=O)Nc1ccc2c(c1)OC[C@@H](C)N(Cc1ccc(-c3ccccn3)cc1)C[C@@H](C)[C@H](OC)CN(C)C2=O
inactive: [1] | [2] | [3] | [4] | [8] 19.6% [at 1 µM, active compounds read low] | [5] | [6] | [7]

C[C@@H]1CN([C@H](C)CO)C(=O)c2cc(NC(=O)Nc3ccc(C(F)(F)F)cc3)ccc2O[C@@H](C)CCCCO[C@@H]1CN(C)C(=O)NC1CCCCC1
not listed: [8] | [9] | [10]
inactive: all other assays above

C[C@H](CO)N1C[C@H](C)[C@H](CN(C)C(=O)[C@H](Cc2ccccc2)N(C)C)OCc2ccccc2-c2c(n(C)c3ccccc23)C1=O
inactive: [1] | [2] | [3] | [4] | [5] | [7]

O=C(Nc1ccccc1)N1CCCCN2[C@H](CO)[C@H](c3ccc(C#Cc4ccccc4)cc3)[C@H]2C1
not listed: [8] | [9] | [10]
inactive: all other assays above

C[C@H](CO)N1C[C@H](C)[C@@H](CN(C)C(=O)Cc2ccccc2)OCCCC[C@H](C)Oc2ccc(NC(=O)Nc3ccc(C(F)(F)F)cc3)cc2C1=O
inactive: [1] | [2] | [3] | [4] | [8] 1.93% [at 8 µM, active compounds read low] | [5] | [6]

Cc1ccccc1-c1ccc2c(c1)O[C@H](CN(C)C(=O)Nc1ccc(C(F)(F)F)cc1)[C@H](C)CN([C@@H](C)CO)S2(=O)=O
inactive: [1] | [2] | [3] | [4] | [5] | [7]

N#C[C@@H]1[C@H](c2ccc(-c3ccccc3F)cc2)[C@@H](CO)N1C(=O)Cc1ccccc1
inactive: [1] | [2] | [3] | [9] | [6] | [7]

COc1ccc(NC(=O)Nc2ccc3c(c2)C(=O)N([C@H](C)CO)C[C@@H](C)[C@H](CN(C)Cc2ccc(C(F)(F)F)cc2)OCCCC[C@H](C)O3)cc1
inactive: [1] | [2] | [3] | [5] | [6]

CCS(=O)(=O)N1CC(=O)N2[C@H](CO)[C@@H](c3ccc(-c4ccccc4F)cc3)[C@H]2C1
inactive: [1] | [2] | [3] | [5] | [6]

Cc1ccc(S(=O)(=O)Nc2ccc3c(c2)CC(=O)N([C@@H](C)CO)C[C@H](C)[C@@H](CN(C)Cc2ccc(Oc4ccccc4)cc2)O3)cc1
inactive: [1] | [2] | [3] | [4] | [7]

C[C@H](CO)N1C[C@H](C)[C@@H](CN(C)S(=O)(=O)c2cccs2)OCCCC[C@H](C)Oc2ccc(NS(=O)(=O)c3ccc(Cl)cc3)cc2C1=O
inactive: [1] | [2] | [3] | [5] | [6]

Cc1ccc(S(=O)(=O)Nc2ccc3c(c2)C(=O)N([C@@H](C)CO)C[C@@H](C)[C@H](CN(C)Cc2ccc(C(F)(F)F)cc2)OCCCC[C@@H](C)O3)cc1
inactive: [1] | [2] | [3] | [5] | [6]

COc1ccccc1NC(=O)N1CCCCN2[C@H](CO)[C@H](c3ccc(-c4cccc(C)c4)cc3)[C@H]2C1
inactive: [1] | [2] | [3] | [5] | [6] | [7]

O=C(C[C@H]1CC[C@H]2[C@@H](COC[C@@H](O)CN2S(=O)(=O)c2cccc(Cl)c2)O1)Nc1ccc(-c2ccccc2)cc1
inactive: [1] | [2] | [3] | [5] | [6]

O=C(Nc1ccc(F)cc1)N1C[C@@H]2N[C@H](C1)C2c1ccc(-c2ccccc2F)cc1 (stereo partly drawn)
inactive: [1] | [2] | [3] | [5] | [6]

COc1ccc2c3c(n(C)c2c1)[C@H](CO)NCC31CCN(Cc2cc(-c3ccccc3)on2)CC1
inactive: [1] | [2] | [3] | [8] 40.6% [at 0.5 µM, active compounds read low] | [5] | [6]

Cc1ccccc1-c1ccc([C@@H]2[C@H](CO)N3CCCCN(C(=O)Nc4cccc(F)c4)C[C@@H]23)cc1
inactive: [1] | [2] | [3] | [5] | [6] | [7]

C[C@H](CO)N1C[C@H](C)[C@H](CN(C)Cc2ccc(C(F)(F)F)cc2)OCCCC[C@H](C)Oc2ccc(NC(=O)Cc3ccccc3)cc2C1=O
inactive: [1] | [2] | [3] | [5]
